Sampled rows, rich in hits. Any-hit rate of the full collection: about 3.4%.
APP 5'UTR act = activates APP 5'UTR luciferase reporter | activation, % at 2 µM | 190,000 compounds, 1% hits | SH-SY5Y APP 5'UTR luciferase reporter, luminescence; zero percent = DMSO vehicle wells;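 active means activation above a set limit, based on mean plus 3 SD of controls, cut at about 140% in these data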
hgDAF-12 ag = hgDAF-12 agonism, primary luciferase screen; HEK293 GAL4-hgDAF12 UAS-luciferase reporter, agonist luminescence; normalized to butyrate control; activation, % at 6.8 µM; 370,000 compounds, 1.8% hits;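 active means activation above a cutoff set at the mean of all screened compounds plus 3 SD, cut at about 10% in these data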;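 further: 0% = DMSO wells and 100% = sodium butyrate wells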
ssDAF12 agonist = activators of S. stercoralis DAF-12 nuclear receptor; activation, % at 6.8 µM; HEK293 ssDAF-12/GRIP1 lit1-tk-luc reporter, luminescence; % of 3 µM dafachronic acid response; AID 652126; 370,000 compounds, 1% hits;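 active means activation above the mean over all tested compounds plus 3 SD, cut at about 0.9% in these data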;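 further: 0% = DMSO-only wells and 100% = 3 µM delta7-dafachronic acid wells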
hcDAF-12 act = activators of H. contortus DAF-12 nuclear receptor; activation, % at 6.8 µM; 370,000 compounds, 1.4% hits; AID 652067; HEK293 hcDAF-12 lit1-tk-luc reporter, luminescence; 0% DMSO, 100% Δ7-dafachronic acid;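 active means activation above the mean of all tested compounds plus 3 SD, cut at about 5.5% in these data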;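 further: 100% = response to 3 µM Δ7-dafachronic acid high control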
NF-kB neuron act = raises NF-kB expression in human neuronal cells; NF-kB reporter expression; active compounds read high; fold change at 12.5 µM; 190,000 compounds, 1.6% hits; AID 1239; in the data active means fold change above about 3.3
* = called active by the depositor; nt = not tested or not shown.

SMILES	APP 5'UTR act	hgDAF-12 ag	ssDAF12 agonist	hcDAF-12 act	NF-kB neuron act
Cc1cc(C)nc(N/N=C/c2sccc2C)n1	21.5	5.2	-1.3	-0.1	1.26
Cc1cc(NC(=O)c2ccc3c(c2)OCCO3)no1	105.8	nt	nt	nt	3.97*
COc1cc(NC(=O)c2cc(C(C)C)on2)c(OC)cc1Cl	8.9	2.3	-0.1	4.3	0.96
COCCNC(=O)c1cc2c(s1)-c1ccc(Cl)cc1SC2	nt	12.8*	0.7	0.7	nt
CCOc1ccc(C=NNC(=O)c2cc(-c3ccc(Cl)cc3)n[nH]2)cc1	nt	5.3	-1.6	-2.2	nt
COc1cccc(OC)c1C(=O)NNC(=O)c1cccc(COc2ccc3c(c2)CCC3)c1	78.7	11.9*	-0.7	2.4	2.55
COC(=O)[C@]12C[C@H](CC(=O)NCC34CC5CC(CC(C5)C3)C4)C(=O)N(Cc3ccc(Cl)cc3Cl)C1=C[C@H](C(C)(C)C)O[C@@H]2C	nt	3.4	-1.3	-1.0	nt
COC(=O)c1scc(C)c1N/N=C(\C)c1ccc(F)cc1F	-19.6	0.5	-0.4	5.8*	0.72
CCN(CC)C(=O)c1ccc(/C=C/c2c[nH]c3ccccc23)[n+](C)c1	1.7	1.7	1.6*	1.8	1.17
COc1ccc(-c2cc(-c3ccc(Cl)cc3)n[nH]2)c(O)c1	nt	11.3*	-0.3	5.1	nt
Brc1ccc(-c2nnc(-c3ccco3)o2)cc1	70.0	9.1	-0.7	4.8	2.95
COc1cc2ccccc2cc1C(=O)Nc1ccc(Cl)cn1	nt	5.2	-0.3	3.0	nt
O=C(c1cc2ccccc2o1)N1CCN(Cc2nc3ccccc3s2)CC1	nt	4.8	0.7	6.2*	nt
CCOC(=O)[C@]12CCCC=C1N(CCCOC)C(=O)[C@@H]2CC(=O)NCCCN1CCCC1=O	nt	1.9	-0.9	-0.2	nt
Cc1cc(/C=C(\C#N)c2nc3ccccc3[nH]2)c(C)n1C	57.2	3.1	-1.0	1.6	2.67
O=C(CSc1nc2ccccc2nc1N1CCOCC1)N1CCN(S(=O)(=O)c2cccc([N+](=O)[O-])c2)CC1	nt	2.8	-1.6	-0.4	nt
S=C(Nc1ccc(Cl)cc1Cl)N1CCCCC1	10.6	1.9	-1.0	5.8*	1.42
O=C(CN1CCCCCC1)Nc1ccc([N+](=O)[O-])cc1Br	nt	2.9	-1.3	-1.0	nt
CCc1nnc2c3cnn(-c4ccccc4)c3ncn12	-0.4	3.3	-0.9	0.2	1.5
O=C(Nc1ccc(Cl)cc1)c1ccc2c(=O)n3c(nc2c1)CCCCC3	nt	-0.4	-1.6	-4.3	nt
COc1ccc(S[C@]2(C(=O)N(C)C)CC(=O)N(C(=O)Nc3ccc(C)c(Cl)c3)[C@@H]2c2ccc(OC)cc2)cc1	nt	0.6	-0.2	-1.9	nt
CC1C=CC=CCCC=CC=CC=CC=CC(OC2O[C@H](C)[C@@H](O)[C@H](N)[C@@H]2O)CC(O)C(C(=O)O)C(O)CC(=O)CC(O)C(O)CCC(O)CC(O)CC(O)CC(=O)OC(C)C(C)C1O (stereo partly drawn)	nt	0.7	-1.2	-1.2	nt
COc1ccc(S[C@]2(C(=O)N3CCN(c4ncccn4)CC3)CC(=O)N(C(=O)C3CC3)[C@@H]2c2ccc(OC)cc2)cc1	nt	0.9	-0.7	-1.1	nt
O=C(CO/N=C/c1ccccc1OC(F)F)N1CCc2ccccc21	8.9	2.7	-1.0	6.5*	1.03
CCOC(=O)c1sc(NC(=O)c2ccc(C)s2)cc1C	171.5*	9.0	0.5	3.5	3.02
SMILES	APP 5'UTR act	hgDAF-12 ag	ssDAF12 agonist	hcDAF-12 act	NF-kB neuron act
Brc1ccc(-c2nnc(-c3ccc4c(c3)OCO4)o2)o1	5.0	9.4	-1.2	0.4	3.95*
COC(=O)[C@]12C[C@H](CC(=O)NCCCN3CCCC3=O)C(=O)N(CCc3ccc(OC)c(OC)c3)C1=C[C@H](C(C)C)O[C@@H]2C1CC1	nt	-1.2	-1.1	-2.8	nt
O=C(NCCc1ccccc1)c1ccc(-c2ccccc2C(F)(F)F)o1	11.3	1.7	-0.9	0.1	1.08
O=C(CCc1nc(-c2ccccc2F)no1)NCCc1cccc(F)c1	nt	3.3	-1.0	-1.4	nt
Cc1ccc(O)c(-c2cc3ccccc3[nH]2)c1	24.0	5.7	-1.4	0.7	1.76
O[C@H](COc1ccc(Cl)cc1)CN1CCC(C(O)(c2ccccc2)c2ccccc2)CC1	nt	0.2	-1.5	1.4	nt
COc1cc(/C=C/C(=O)CC(=O)/C=C/c2ccc(O)c(OC)c2)ccc1O	-11.0	-2.7	-0.9	-1.4	7.39*
Cc1ccsc1/C=N\NC(=O)c1n[nH]c2c1CCC2	26.4	9.8	1.0*	6.0*	4.76*
COc1ccc(-c2nc3ccccn3c2CN2CCN(c3ccccc3F)CC2)cc1	8.7	6.0	-1.1	0.3	0.8
O=C(Nc1nc(-c2cccs2)cs1)c1ccc(Cl)s1	-8.7	10.7*	-1.4	-2.5	1.68
COCCCNC(=S)NC(=O)c1ccc(C)cc1	60.0	13.0*	0.8	6.2*	2.52
Cc1ccc(OCCn2c(CCNC(=O)c3ccc(F)cc3F)nc3ccccc32)cc1	nt	-1.4	-0.9	-0.6	nt
O=C(Nc1ccc(N=Nc2ccccc2)cc1)c1ccccc1Cl	158.1*	11.3*	-0.8	2.2	2.27
Cc1ccc(OCC(=O)N/N=C\c2cn(Cc3ccccc3)c3ccccc23)cc1C	19.6	-0.3	1.0*	3.3	1.17
COC(=O)C1CN(Cc2ccc(OC)cc2)CCS(=O)(=O)N1Cc1ccc(OC)cc1 (stereo not drawn)	nt	-1.6	-0.8	0.2	nt
COc1ccc(/C=C2/CCc3ccccc3C2=O)cc1OC	100.8	5.1	-0.5	-2.0	3.43*
CS(=O)(=O)Nc1cccc(C2=NN(S(C)(=O)=O)C(c3ccc4c(c3)OCO4)C2)c1 (stereo not drawn)	8.6	7.6	-0.8	3.4	1.85
COCCCNC(=O)CNC(=S)N(Cc1ccc(F)cc1)C1CCCCC1	-5.9	1.6	1.2*	3.6	1
COc1ccc(CC2(CO)CCN(C(C)COc3ccccc3)CC2)cc1 (stereo not drawn)	-12.1	-2.2	-0.3	-1.3	1.04
Cc1ccc(NC(=S)NC(=O)c2ccccc2)cc1NC(=S)NC(=O)c1ccccc1	nt	10.4	-0.6	6.2*	nt
C/C=C/c1ccc([C@@H]2[C@H](CO)N(S(C)(=O)=O)[C@H]2CN(C)C(=O)CC)cc1	nt	5.6	-1.1	-1.7	nt
COC(=O)[C@]12C[C@H](CC(=O)NCc3ccc(C)o3)C(=O)N(Cc3cccc4ccccc34)C1=C[C@H](C1CCCC1)O[C@@H]2C	nt	4.7	-1.5	-2.9	nt
Oc1[nH]c2ccccc2c1N=Nc1c(F)c(F)c(C(F)(F)F)c(F)c1F	nt	0.5	-1.3	1.9	nt
COCCCNC(=O)C[C@H]1C[C@@]2(C(=O)OC)C(=C[C@H](COCc3ccccc3)O[C@@H]2C)N(CCc2ccc(OC)c(OC)c2)C1=O	nt	1.7	-1.1	-1.8	nt
CCc1cc2c(=O)c(-c3cnn(-c4ccccc4)c3)c(C)oc2cc1OCC(=O)Nc1ccc(F)c(F)c1	-1.7	1.2	1.9*	0.7	1.14
SMILES	APP 5'UTR act	hgDAF-12 ag	ssDAF12 agonist	hcDAF-12 act	NF-kB neuron act
CCC(C)(C(=O)NC1CCCCC1)N(C)C(=O)c1ccccn1 (stereo not drawn)	-1.1	2.2	-0.7	6.1*	1.03
COC(=O)[C@]12C[C@H](CC(=O)NCc3ccc(C)o3)C(=O)N(Cc3ccco3)C1=C[C@H](C(C)C)O[C@@H]2C1CC1	nt	5.4	-1.8	-3.1	nt
COc1ccc(CNC(=O)CCNS(=O)(=O)c2ccc3[nH]c(=O)oc3c2)cc1	nt	5.1	-0.2	-2.7	nt
O=C(CC(=O)c1ccccc1O)c1ccc(F)cc1	30.4	11.5*	-0.4	2.1	1.06
CCN1CCN(c2cc3c(nn2)Oc2ccccc2N3C)CC1	37.2	12.1*	-0.6	4.0	2.19
C/C=C/C(=O)N1CCC(C(=O)NC2CCCc3ccccc32)CC1 (stereo not drawn)	nt	0.8	-0.9	-1.0	nt
COc1ccc(C)cc1N(C(=O)c1cccc(F)c1)c1nc2ccccc2s1	2.9	1.4	0.0	6.5*	0.58
CC(C)Oc1ccccc1C1CC(=O)Nc2cc3c(cc21)OCCO3 (stereo not drawn)	-94.8	-7.4	-1.5	-3.8	3.88*
CCC(=O)Nc1cccc(NC(=S)NC(=O)c2ccccc2)c1	44.8	12.7*	-0.5	2.5	2.5
COc1ccc(OC)c2sc(N(CCN(C)C)C(=O)/C=C/c3cccs3)nc12	nt	-0.9	-1.1	-3.8	nt

Screening results (PubChem)
